# From PMC9174471
# Target: Histone H4 (UniProt P62805)
# Test: cross-link between two proteins; cross-linking mass spectrometry
substance,measurement,value
"ADP/ATP translocase 3, P12236",listed as a hit,yes
